Test results: the supplement of paper PMC10849652
The full data set covers some 7,900 targets. This sample favours those with a hit. About 0.6% of all pairs of compound and target were hits.

Assays:
Assay in all cases: log2 fold change, soluble protein after heating vs DMSO (PISA); higher = thermal stabilisation; K562 cells, 10 uM, 30 min; active = over 0.2 and 3.5 SD of the protein, either way, in both replicates (recomputed)
[1] = compound: CC[C@@H]1C(=O)N(C)c2cnc(Nc3ccc(C(=O)NC4CCN(C)CC4)cc3OC)nc2N1C1CCCC1
In short: (§1)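 K562 cells at 2×10^6 cells/mL were exposed to 10 μM compound for 30 min, then aliquots were heated for 3 min across 48°C-58°C, pooled, and extracted in PBS containing 0.5% NP-40 at 4°C. The supernatant after 21,000xg for 90 min was taken as soluble protein and measured by TMTpro 16plex LC-MS/MS with channel sums equalised. Thermal stability is reported relative to control samples, with values from duplicates. Fold changes are given on a log2 scale.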

[2] = compound: CC[C@@H]1C(=O)N(C)c2cnc(Nc3ccc(C(=O)N[C@H]4CC[C@H](N5CCN(CC6CC6)CC5)CC4)cc3OC)nc2N1C(C)C [volasertib]
In short: as §1

[3] = compound: CC[C@H](C)N1C=C(C2=C(C=C(C=C21)C3=CN=C(C=C3)N4CCNCC4)C(=O)NCC5=C(C=C(NC5=O)C)C)C
In short: as §1

[4] = compound: CC[C@H](C)[C@@H](C(=O)N[C@@H]([C@@H](C)O)C(=O)N[C@@H](CC(C)C)C(=O)[C@]1(CO1)C)NC(=O)[C@H]([C@@H](C)CC)N(C)C(=O)C [epoxomicin]
In short: as §1

[5] = compound: CCn1c(C(=O)N(C2CC2)C2CC2)cc2c3c(ncn3C)c(Nc3cc(C)n(C)n3)nc21
In short: as §1

[6] = compound: CCn1cc(-c2ccnc3[nH]c(-c4cccc(CN(C)C)c4)cc23)c(-c2ccc(NC(=O)N(C)C)cc2)n1
In short: as §1

[7] = compound: CN(C)CC(=O)Nc1ccc2[nH]c(=O)c3ccccc3c2c1
In short: as §1

[8] = compound: CN(CCOC1=CC=C(C=C1)C[C@H]2C(=O)NC(=O)S2)C3=CC=CC=N3 (racemic) [rosiglitazone]
In short: as §1

[9] = compound: CN1C2=C(C3=C1C(=O)N(N=C3)CC4=CC(=CC=C4)N)SC(=C2)S(=O)C
In short: as §1

[10] = compound: CN1CCC(CNc2ccc3ncc(-c4cccc(OC(F)(F)F)c4)n3n2)CC1
In short: as §1

Measured: log2 fold change

PSMD1 (UniProt Q99460)
UniProt Q99460, sequence (Q99460 whole entry, looked up): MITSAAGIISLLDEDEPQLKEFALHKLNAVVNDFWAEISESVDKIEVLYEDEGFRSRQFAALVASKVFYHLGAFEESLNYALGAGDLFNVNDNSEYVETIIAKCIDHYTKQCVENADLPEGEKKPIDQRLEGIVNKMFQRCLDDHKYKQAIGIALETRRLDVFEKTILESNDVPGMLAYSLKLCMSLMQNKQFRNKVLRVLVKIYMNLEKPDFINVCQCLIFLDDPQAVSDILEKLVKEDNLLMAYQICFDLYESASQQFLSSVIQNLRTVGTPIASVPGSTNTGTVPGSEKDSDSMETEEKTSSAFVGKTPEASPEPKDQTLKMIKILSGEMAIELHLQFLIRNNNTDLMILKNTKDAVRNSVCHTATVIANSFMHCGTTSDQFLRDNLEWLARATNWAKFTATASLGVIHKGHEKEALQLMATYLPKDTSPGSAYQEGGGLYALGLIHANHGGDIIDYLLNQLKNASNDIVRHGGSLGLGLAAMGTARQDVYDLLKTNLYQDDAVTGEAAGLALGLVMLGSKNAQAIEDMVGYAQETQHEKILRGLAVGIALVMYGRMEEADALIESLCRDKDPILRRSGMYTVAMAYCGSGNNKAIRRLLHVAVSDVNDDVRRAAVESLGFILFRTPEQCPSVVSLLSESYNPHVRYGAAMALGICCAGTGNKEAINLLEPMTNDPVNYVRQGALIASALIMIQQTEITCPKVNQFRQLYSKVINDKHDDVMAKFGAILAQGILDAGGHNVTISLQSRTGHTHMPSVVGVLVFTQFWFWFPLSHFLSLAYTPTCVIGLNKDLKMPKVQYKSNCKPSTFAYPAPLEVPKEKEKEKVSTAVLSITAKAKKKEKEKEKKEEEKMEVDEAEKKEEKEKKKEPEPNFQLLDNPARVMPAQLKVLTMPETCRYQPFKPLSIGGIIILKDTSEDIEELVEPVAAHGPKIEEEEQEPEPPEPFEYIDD
inactive: [1] 0.042 | [2] 0.146 | [3] -0.001 | [4] -0.278 | [5] 0.015 | [6] 0.028 | [7] -0.005 | [8] -0.026 | [9] 0.043 | [10] 0.059

PRUNE1 (UniProt Q86TP1)
UniProt Q86TP1, sequence (Q86TP1 whole entry, looked up): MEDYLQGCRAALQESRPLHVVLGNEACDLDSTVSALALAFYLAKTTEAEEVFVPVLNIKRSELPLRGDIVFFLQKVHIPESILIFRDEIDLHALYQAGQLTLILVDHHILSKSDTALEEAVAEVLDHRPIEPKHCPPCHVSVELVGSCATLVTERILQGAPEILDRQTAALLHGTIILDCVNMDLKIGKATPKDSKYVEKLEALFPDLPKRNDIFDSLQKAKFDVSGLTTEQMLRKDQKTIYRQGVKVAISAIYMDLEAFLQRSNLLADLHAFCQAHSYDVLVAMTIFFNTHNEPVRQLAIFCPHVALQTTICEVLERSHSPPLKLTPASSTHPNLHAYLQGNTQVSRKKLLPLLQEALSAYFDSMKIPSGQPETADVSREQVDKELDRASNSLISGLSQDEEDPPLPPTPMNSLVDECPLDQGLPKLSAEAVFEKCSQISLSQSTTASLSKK
active: [2] -0.417
inactive: [1] -0.083 | [3] 0.067 | [4] 0.012 | [5] -0.035 | [6] -0.024 | [7] -0.018 | [8] 0.04 | [9] -0.079 | [10] -0.089

PIK3C3 (UniProt Q8NEB9)
UniProt Q8NEB9, sequence (Q8NEB9 whole entry, looked up): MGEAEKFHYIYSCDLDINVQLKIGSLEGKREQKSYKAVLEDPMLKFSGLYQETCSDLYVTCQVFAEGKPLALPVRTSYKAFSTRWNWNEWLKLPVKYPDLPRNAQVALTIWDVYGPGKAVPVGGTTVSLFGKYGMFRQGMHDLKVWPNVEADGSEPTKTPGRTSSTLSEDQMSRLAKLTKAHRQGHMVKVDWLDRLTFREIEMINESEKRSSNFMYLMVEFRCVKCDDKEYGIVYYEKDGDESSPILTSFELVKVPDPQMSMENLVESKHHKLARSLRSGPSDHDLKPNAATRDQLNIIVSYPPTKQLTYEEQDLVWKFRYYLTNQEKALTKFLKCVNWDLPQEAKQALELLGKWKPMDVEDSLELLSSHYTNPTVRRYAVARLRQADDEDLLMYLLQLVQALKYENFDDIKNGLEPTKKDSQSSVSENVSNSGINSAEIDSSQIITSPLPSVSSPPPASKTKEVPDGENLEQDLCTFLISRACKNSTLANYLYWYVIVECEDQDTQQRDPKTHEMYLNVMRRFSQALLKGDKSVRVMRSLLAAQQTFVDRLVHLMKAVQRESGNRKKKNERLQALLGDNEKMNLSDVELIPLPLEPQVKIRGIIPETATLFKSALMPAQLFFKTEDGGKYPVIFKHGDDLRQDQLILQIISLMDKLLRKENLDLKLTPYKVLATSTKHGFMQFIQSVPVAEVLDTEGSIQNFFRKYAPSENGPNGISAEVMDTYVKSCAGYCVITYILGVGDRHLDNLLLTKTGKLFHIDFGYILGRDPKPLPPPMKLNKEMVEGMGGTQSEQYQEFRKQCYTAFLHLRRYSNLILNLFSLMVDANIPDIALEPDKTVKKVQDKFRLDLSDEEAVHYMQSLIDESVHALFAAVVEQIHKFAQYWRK
inactive: [1] 0.16 | [2] 0.153 | [3] 0.023 | [4] -0.071 | [5] 0.044 | [6] -0.117 | [7] -0.03 | [8] -0.022 | [9] 0.025 | [10] 0.015

PPID (UniProt Q08752)
UniProt Q08752, sequence (Q08752 whole entry, looked up): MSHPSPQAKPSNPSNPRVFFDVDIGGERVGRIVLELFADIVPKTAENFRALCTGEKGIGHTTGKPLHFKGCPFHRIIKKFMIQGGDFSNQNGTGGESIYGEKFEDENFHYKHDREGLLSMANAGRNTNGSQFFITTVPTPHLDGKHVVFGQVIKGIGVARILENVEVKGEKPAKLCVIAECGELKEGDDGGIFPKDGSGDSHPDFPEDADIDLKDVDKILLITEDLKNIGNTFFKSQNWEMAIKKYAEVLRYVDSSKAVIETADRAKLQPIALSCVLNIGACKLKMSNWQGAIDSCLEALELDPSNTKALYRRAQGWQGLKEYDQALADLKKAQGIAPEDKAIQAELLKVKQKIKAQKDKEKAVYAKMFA
inactive: [1] -0.076 | [3] 0.132 | [4] 0.026 | [5] -0.046 | [6] -0.058 | [7] 0.087 | [8] 0.062 | [9] -0.015 | [10] -0.173
active: [2] -0.366

PPM1G (UniProt O15355)
UniProt O15355, sequence (O15355 whole entry, looked up): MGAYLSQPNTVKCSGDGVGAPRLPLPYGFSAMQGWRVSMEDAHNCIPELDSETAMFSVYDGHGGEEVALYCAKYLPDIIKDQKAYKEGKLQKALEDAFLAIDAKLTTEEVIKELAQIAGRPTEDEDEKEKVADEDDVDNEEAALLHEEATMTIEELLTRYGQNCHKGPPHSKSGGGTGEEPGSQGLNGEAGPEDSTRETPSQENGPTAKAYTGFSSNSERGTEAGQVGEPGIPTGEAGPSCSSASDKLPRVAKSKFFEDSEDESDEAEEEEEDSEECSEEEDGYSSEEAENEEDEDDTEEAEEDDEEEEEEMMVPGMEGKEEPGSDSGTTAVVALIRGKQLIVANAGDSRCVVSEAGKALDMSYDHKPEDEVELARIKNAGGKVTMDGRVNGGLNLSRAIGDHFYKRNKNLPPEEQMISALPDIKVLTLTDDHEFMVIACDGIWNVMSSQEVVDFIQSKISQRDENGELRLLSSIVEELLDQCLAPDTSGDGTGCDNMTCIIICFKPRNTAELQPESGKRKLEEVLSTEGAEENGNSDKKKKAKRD
active: [2] -0.381
inactive: [1] -0.208 | [3] 0.066 | [4] 0.087 | [5] -0.001 | [6] -0.073 | [7] 0.098 | [8] 0.089 | [9] 0.017 | [10] -0.025

PLCG1 isoform 2 (UniProt P19174)
UniProt P19174, sequence (P19174 whole entry, looked up): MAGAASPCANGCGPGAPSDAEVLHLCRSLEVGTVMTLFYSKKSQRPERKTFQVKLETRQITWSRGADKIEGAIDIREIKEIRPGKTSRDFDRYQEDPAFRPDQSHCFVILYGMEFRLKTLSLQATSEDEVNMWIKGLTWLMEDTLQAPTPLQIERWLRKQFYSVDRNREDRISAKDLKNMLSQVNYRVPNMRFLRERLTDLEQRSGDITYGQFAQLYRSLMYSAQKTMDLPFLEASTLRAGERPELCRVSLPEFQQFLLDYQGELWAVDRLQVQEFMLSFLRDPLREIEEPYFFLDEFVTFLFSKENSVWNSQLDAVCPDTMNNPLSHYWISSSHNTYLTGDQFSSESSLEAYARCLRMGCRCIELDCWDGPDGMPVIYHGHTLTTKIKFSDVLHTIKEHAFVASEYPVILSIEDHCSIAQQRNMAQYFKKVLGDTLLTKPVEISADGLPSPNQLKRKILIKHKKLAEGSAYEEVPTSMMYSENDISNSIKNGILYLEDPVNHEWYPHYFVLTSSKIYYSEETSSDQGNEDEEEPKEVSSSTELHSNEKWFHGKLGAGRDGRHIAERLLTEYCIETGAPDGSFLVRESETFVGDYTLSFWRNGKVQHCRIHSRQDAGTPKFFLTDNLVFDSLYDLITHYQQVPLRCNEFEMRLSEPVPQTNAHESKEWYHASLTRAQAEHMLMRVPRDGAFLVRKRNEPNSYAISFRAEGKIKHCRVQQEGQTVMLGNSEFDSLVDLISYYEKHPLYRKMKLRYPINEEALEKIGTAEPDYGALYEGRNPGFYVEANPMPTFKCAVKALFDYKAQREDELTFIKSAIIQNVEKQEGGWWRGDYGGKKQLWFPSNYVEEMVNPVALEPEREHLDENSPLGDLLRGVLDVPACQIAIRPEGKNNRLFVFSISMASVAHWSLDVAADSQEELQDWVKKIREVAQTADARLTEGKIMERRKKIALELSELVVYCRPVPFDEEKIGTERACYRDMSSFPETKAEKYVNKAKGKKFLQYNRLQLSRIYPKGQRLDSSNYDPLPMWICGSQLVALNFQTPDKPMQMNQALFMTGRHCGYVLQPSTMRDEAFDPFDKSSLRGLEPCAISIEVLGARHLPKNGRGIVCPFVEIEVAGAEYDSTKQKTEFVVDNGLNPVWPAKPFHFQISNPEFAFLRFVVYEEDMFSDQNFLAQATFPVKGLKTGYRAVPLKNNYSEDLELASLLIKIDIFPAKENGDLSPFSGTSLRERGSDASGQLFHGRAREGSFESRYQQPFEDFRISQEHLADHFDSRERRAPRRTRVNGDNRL
active: [10] -0.412
inactive: [1] -0.031 | [2] -0.25 | [3] 0.05 | [4] 0.014 | [5] -0.097 | [6] -0.187 | [7] 0.085 | [8] 0.09 | [9] 0.083

POLR2K (UniProt P53803)
inactive: [1] -0.259 | [2] -0.002 | [3] -0.05 | [4] -0.032 | [5] 0.144 | [6] -0.049 | [7] 0.05 | [8] -0.059 | [9] -0.02 | [10] 0.05
